Measured values published in PubChem BioAssay.
The source made the active and inactive calls.

What was measured:
[1] = anti-His antibody binders, primary screen, artefact control for SMM control protein annotation, biochemical, small-molecule microarray, 635 nm fluorescence (AID 1128); settings: anti-His Alexa647 antibody binding, higher = more signal;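 note: score merges feature fluorescence with signal-to-noise for each printed compound spot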
[2] = system: Human papillomavirus type 1a E7 protein (residues 1-88); test: HPV1a E7 small-molecule binders, primary screen, biochemical, small-molecule microarray, residues 1-88, 635 nm (AID 1129); settings: small-molecule microarray binding, fluorescence 635 nm; higher = more signal
[3] = molecular target: Focal adhesion kinase 1 (Homo sapiens) (UniProt Q05397); test: small-molecule microarray binders of FAK, primary screen, biochemical, 635/667 nm fluorescence, BSA, DTT (AID 1130); settings: PTK2 binding, 635 nm fluorescence, higher = more signal;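 note: composite of spot emission at 667 nm and signal to noise over triplicate slides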
[4] = system: Fibrinogen (Alexa647-labelled); test: fibrinogen binders on compound microarrays, profiling panel, artefact control for SMM control-protein annotation, biochemical, small-molecule microarray, 635/667 nm fluorescence (AID 1131); settings: fibrinogen-A647 binding fluorescence, higher = more signal;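 note: z-score merges 667 nm fluorescence with per-spot signal-to-noise over triplicate slides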
[5] = molecular target: Follistatin (Homo sapiens) (UniProt P19883); test: follistatin binders on small-molecule microarrays, primary screen, biochemical, small-molecule microarray, 635/667 nm fluorescence (AID 1132); settings: FST binding, 635 nm fluorescence, higher = more signal
[6] = molecular target: Fibroblast growth factor 2 (Homo sapiens) (UniProt P09038); test: FGF2 binders on small-molecule microarrays, primary screen, biochemical, small-molecule microarray, 635/667 nm fluorescence (AID 1133); settings: small-molecule microarray binding, FGF2, fluorescence 635/667; higher = more signal
[7] = mitochondrial membrane potential change in A549 cells, profiling panel, cell-based, JC-1 fluorescence, basal, 24 h, 100 nL (AID 1138); settings: higher = more signal;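 note: A549 lung adenocarcinoma cells under basal conditions with no added stimulus; test concentration not given here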
[8] = system: Lefty1; test: Lefty1 binders on small-molecule microarrays, primary screen, biochemical, small-molecule microarray, 635/667 nm fluorescence (AID 1139); settings: small-molecule microarray binding, fluorescence 635/667; higher = more signal
[9] = system: wheat germ agglutinin (Triticum aestivum), Alexa647-labelled; test: wheat germ agglutinin binders on compound microarrays, profiling panel, artefact control for SMM control-protein annotation, biochemical, small-molecule microarray, 635/667 nm fluorescence (AID 1140); settings: WGA-A647 binding, 635 nm fluorescence, higher = more signal;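 note: score merges 667 nm feature emission with signal to noise over triplicate slides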
[10] = molecular target: Luciferin 4-monooxygenase (Photinus pyralis) (UniProt P08659); test: firefly luciferase enzyme inhibitors, primary screen, biochemical, luminescence, purified enzyme, 2006 set (AID 1141); settings: SteadyGlo luminescence, 30 min, higher = more signal, called active from +8 up or from −8 down;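 note: cell-free assay with purified firefly luciferase at 100 ng per well in PBS; test concentration not given here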
Sequence of Luciferin 4-monooxygenase (Photinus pyralis) (P08659 whole entry, looked up): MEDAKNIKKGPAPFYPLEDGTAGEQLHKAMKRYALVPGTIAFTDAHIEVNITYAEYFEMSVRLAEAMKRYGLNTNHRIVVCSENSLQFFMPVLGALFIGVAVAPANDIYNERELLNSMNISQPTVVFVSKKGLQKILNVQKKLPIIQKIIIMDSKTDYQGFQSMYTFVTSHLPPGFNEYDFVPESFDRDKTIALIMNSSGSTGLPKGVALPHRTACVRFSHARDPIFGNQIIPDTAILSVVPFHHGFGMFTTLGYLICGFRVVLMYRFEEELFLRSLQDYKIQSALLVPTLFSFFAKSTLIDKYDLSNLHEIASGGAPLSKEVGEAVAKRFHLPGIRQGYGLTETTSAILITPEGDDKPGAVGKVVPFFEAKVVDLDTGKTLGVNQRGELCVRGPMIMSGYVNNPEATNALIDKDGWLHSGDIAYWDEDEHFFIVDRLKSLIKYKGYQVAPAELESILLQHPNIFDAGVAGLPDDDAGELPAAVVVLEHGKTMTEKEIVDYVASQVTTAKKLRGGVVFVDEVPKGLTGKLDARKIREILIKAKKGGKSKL

Sequence of Follistatin (Homo sapiens) (P19883 whole entry, looked up): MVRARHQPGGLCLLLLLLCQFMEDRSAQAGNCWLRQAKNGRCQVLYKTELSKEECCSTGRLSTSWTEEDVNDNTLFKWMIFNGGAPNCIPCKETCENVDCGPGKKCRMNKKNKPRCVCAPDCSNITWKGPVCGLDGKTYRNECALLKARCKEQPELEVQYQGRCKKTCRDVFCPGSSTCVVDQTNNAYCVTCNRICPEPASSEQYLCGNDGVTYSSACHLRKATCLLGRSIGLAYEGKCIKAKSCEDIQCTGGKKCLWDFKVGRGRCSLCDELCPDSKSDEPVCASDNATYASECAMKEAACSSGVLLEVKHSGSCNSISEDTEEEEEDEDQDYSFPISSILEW
Sequence of Fibroblast growth factor 2 (Homo sapiens) (P09038 whole entry, looked up): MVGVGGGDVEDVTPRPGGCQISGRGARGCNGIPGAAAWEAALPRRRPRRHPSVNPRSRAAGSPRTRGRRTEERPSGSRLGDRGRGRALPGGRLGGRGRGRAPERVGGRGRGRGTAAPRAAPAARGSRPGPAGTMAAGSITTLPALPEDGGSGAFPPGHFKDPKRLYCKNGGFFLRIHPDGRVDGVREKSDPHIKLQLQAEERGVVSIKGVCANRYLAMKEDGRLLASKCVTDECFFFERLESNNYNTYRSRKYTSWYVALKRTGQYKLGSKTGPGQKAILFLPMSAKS
Sequence of Focal adhesion kinase 1 (Homo sapiens) (Q05397 whole entry, looked up): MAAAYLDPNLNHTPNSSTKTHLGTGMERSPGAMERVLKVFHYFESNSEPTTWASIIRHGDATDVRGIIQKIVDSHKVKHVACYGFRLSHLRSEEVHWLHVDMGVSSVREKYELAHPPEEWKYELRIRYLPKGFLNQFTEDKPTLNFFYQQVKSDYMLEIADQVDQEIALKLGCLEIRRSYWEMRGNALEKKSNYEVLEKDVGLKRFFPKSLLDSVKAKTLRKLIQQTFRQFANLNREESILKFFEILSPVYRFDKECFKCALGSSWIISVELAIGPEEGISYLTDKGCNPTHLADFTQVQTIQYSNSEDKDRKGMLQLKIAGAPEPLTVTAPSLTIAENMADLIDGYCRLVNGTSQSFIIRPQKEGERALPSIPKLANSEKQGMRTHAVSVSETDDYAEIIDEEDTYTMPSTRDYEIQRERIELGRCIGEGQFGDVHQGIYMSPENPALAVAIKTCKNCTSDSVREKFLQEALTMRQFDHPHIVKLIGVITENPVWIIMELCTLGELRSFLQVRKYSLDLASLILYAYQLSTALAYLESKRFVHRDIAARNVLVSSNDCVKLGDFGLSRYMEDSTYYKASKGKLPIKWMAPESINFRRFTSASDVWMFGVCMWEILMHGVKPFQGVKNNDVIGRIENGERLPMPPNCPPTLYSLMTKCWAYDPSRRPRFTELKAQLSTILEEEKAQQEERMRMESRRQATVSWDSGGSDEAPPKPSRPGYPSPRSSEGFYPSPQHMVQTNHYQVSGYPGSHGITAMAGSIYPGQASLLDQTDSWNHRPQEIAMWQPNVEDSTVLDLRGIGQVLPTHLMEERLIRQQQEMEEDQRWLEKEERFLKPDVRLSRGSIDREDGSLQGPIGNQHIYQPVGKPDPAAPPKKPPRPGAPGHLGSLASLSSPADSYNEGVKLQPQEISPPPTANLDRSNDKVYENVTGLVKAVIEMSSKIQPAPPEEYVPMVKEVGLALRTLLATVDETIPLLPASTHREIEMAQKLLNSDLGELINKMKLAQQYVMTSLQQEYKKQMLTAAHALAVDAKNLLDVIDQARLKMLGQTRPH

SMILES	composite z-score [1]	composite z-score [2]	composite z-score [3]	composite z-score [4]	composite z-score [5]	composite z-score [6]	z-score [7]	composite z-score [8]	composite z-score [9]	z-score [10]
CC(C)(C)OC(=O)CC[C@@]1(C(=O)N2CCOCC2)N=C(c2ccc(OCCCO)cc2)O[C@@H]1c1ccccc1N=[N+]=[N-]	3.1	1.29	0.288	1.01	1.36	1.22	1.9	0.885	0.987	-10.6 (active)
COC(=O)[C@@]1(Cc2ccc(OC)cc2)[C@H]2c3cc(C(=O)N4CCCC4)n(C[C@H](O)CO)c3C[C@H]2CN1C(=O)c1ccccc1	0.39	0.339	0.493	0.276	-0.319	-0.411	0.605	-0.752	1.02	1.84 (inactive)
CCOC(=O)C[C@H]1[C@H](OC(=O)c2ccccc2-c2ccccc2)[C@@H](NC(=O)c2ccc(-c3ccccc3)cc2)c2cc(OCCCO)ccc2N1C(=O)c1ccccc1	0.426	0.78	0.177	0.58	0.77	0.466	1.39	0.935	0.17	-0.0993 (inactive)
O=C1OCC=C[C@H]2OC34C=CCN(c5ccc(Cl)cc5)C(=O)[C@H]3N(CCCO)C(=O)[C@@H]4[C@@H]12 (stereo not given in full)	-0.562	-0.799	0.29	-1.02	-0.706	-0.708	-0.353	-0.672	-0.748	-0.429 (inactive)
CC(=O)NCCCC[C@@H]1NC(=O)[C@@H]2C[C@H](C(=O)NCc3ccc(F)cc3)[C@H](c3ccc(O)cc3)N2C1=O	2.04	0.582	0.244	0.754	1.33	1.22	0.329	0.889	0.182	-0.333 (inactive)
CCCC[C@@H]1C[C@H]1[C@@H](NC(=O)c1ccccc1)c1ccc(-c2ccccc2)cc1	0.676	0.818	-0.0867	0.46	0.203	-0.368	-0.232	-0.26	0.348	0.0434 (inactive)
O=C1c2ccccc2[C@@]2(Cc3ccccc3N(Cc3ccccc3)C2=O)[C@H](c2ccc(CO)cc2)N1Cc1ccccc1C(F)(F)F	1.88	-0.911	-0.676	-2.02	-0.368	-0.721	1.78	-1.04	-0.749	-0.666 (inactive)
COc1ccc([Si](C)(C)[C@H]2[C@H](CCO)O[C@@]3(C(=O)N(Cc4ccccc4)c4ccc(N5C(=O)COc6ccccc65)cc43)[C@@H]2C)cc1	-0.12	-0.127	-0.0125	0.26	-0.242	-0.116	0.771	-0.0702	1.1	-0.369 (inactive)
CN1C(=O)C2C=CC(C(O)C(c3ccccc3)c3ccccc3)N(Nc3ccccc3)C2C1=O (stereo not given)	0.889	1.19	0.668	1.03	1.36	0.0635	0.0496	0.643	0.889	-0.0128 (inactive)
CC(C)OC(=O)C1=CCC(c2cccc(Cl)c2)O1 (stereo not given)	0.872	0.291	-0.0871	0.455	-0.328	-1.59	-1.4	-1.11	0.58	2.09 (inactive)
COCCCNC(=O)[C@@]1(Sc2ccc(C)cc2)CC(=O)N(Cc2ccccc2)[C@@H]1c1ccc(CO)cc1	0.068	-0.277	-0.166	-1.56	-0.489	-0.236	-0.0602	-1.03	-0.4	0.542 (inactive)
NC(=O)NCC#Cc1ccc2c(c1)[C@]1(C(=O)N2)[C@H](c2ccccc2OCCO)N2[C@H](c3ccccc3)[C@H](c3ccccc3)OC(=O)[C@H]2[C@@H]1C(=O)N1CCCCCCC1	0.443	1.25	2.2	0.505	1.37	0.927	-0.724	0.912	1.46	-0.87 (inactive)
[N-]=[N+]=NCc1ccccc1[C@@H]1OC(c2ccc(OCCCO)cc2)=N[C@]1(Cc1ccccc1)C(=O)O	1.25	0.445	1.4	0.635	0.592	0.0221	1.36	-0.548	0.536	-1.44 (inactive)
CC(C)C[C@@H]1NC(=O)[C@@H]2C[C@H](C(=O)NCCCCN(C)C)[C@H](c3ccc(O)cc3)N2C1=O	2.74	-0.494	-0.462	-0.838	-0.21	-0.0947	-0.273	-0.477	-0.153	0.36 (inactive)
CN(C)CCCCNC(=O)[C@@H]1C[C@@H]2C(=O)N[C@@H](CCCCN)C(=O)N2[C@@H]1c1cccc(OCCO)c1	0.117	-0.229	-0.815	-0.581	-0.029	0.554	-0.872	-0.382	-0.13	0.654 (inactive)
CN1C(=O)C2C(C1=O)C1C=C(c3ccc(CO)cc3)C2C(C2CC2)N1Cc1sc2ccccc2c1Cl (stereo not given)	3.31	1.26	1.89	0.982	0.968	1.06	2.26	0.453	1.25	-1.75 (inactive)
CC(=O)NCCCC[C@@H]1NC(=O)[C@@H]2C[C@H](C(=O)NCCCCCC[N+](C)(C)C)[C@H](c3cccc(OCCO)c3)N2C1=O	2.89	1.17	0.202	0.416	1.39	1.69	-0.972	1.26	0.548	0.364 (inactive)

SMILES	composite z-score [1]	composite z-score [2]	composite z-score [3]	composite z-score [4]	composite z-score [5]	composite z-score [6]	z-score [7]	composite z-score [8]	composite z-score [9]	z-score [10]
COC(=O)C(CC#Cc1ccc2c(c1)[C@]1(C(=O)N2)[C@H](C(=O)N2CCCCCCC2)[C@H]2C(=O)O[C@H](c3ccccc3)[C@H](c3ccccc3)N2[C@@H]1c1ccccc1OCCO)C(=O)OC	3	1.35	4.24	0.654	1.56	0.197	-1.08	1.89	1.73	-0.525 (inactive)
CC(C)[C@H]1COC(=O)N1C(=O)[C@H]1[C@@H](c2ccccc2)N(c2ccccc2)O[C@@H]1C	-0.0372	0.706	0.201	0.635	0.562	0.57	0.78	0.593	0.127	0.132 (inactive)
CC(C)C(=C=CC[C@H](O)c1ccccc1OCCO)CCO	0.526	0.0618	0.101	0.217	0.0251	0.465	0.205	0.653	0.417	0.27 (inactive)
COC(=O)c1nc2oc1CC[C@@H](CO)NC(=O)N(C)Cc1cn(nn1)C[C@H](Cc1ccccc1)NC2=O	0.0255	-0.151	-0.242	0.0318	0.905	1.06	0.457	0.17	0.536	0.376 (inactive)
CC(C)NC(=O)[C@@H]1c2ccccc2C(=O)N(C2CCCCC2)[C@H]1c1ccc(CO)cc1	2.71	1.15	0.517	0.137	0.449	0.525	0.483	-0.161	0.577	0.202 (inactive)
O=C1C[C@@](C(=O)O)(c2ccc([N+](=O)[O-])cc2)[C@@H](c2ccc(CO)cc2I)N1CC12CC3CC(CC(C3)C1)C2	0.829	1.11	0.365	0.607	0.348	-0.35	-1.1	0.665	1.03	-0.869 (inactive)
CC(=O)N1Cc2ccccc2C[C@@]2(N=C(c3ccc(OCCCO)cc3)O[C@H]2c2ccccc2)C1=O	2.65	1.17	0.52	0.657	1.41	1.66	0.592	0.63	1.1	-2.32 (inactive)
O=C1OCCC/C=C\[C@H]2OC34C=CCN(CCN5CCOCC5)C(=O)[C@H]3N(CCO)C(=O)[C@@H]4C12 (stereo not given in full)	2.47	-1.64	-0.3	-0.786	-0.981	-0.322	-1.08	-1.57	-0.365	0.634 (inactive)
CC(C)C(CO)N1C(=O)[C@@H]2[C@H]3C(=O)OCC=C[C@H]3OC23C=CCN(c2ccc4ccccc4c2)C(=O)[C@@H]13 (stereo not given in full)	-0.151	-1.29	-0.493	-0.581	-0.851	-1.18	0.742	-0.842	-0.328	-0.194 (inactive)
CCOC1=C2C(c3ccc(C)cc3)N(S(=O)(=O)c3ccc(C)cc3)CC2n2c(=O)n(-c3ccccc3)c(=O)n2C1 (stereo not given)	0.229	1.16	0.206	0.933	0.876	0.747	0.374	0.53	0.755	1.09 (inactive)
C=C(C(=O)CC[C@H](OC(=O)c1cccnc1)c1ccccc1OCCO)C(C)C	0.971	0.834	0.092	0.101	1.42	1.83	0.0404	1.44	0.0398	-0.0549 (inactive)
C=C(C(=O)CC[C@@H](OC(=O)c1cccnc1)c1ccc(CO)o1)C(C)C	-0.403	0.799	0.113	0.82	1.26	1.1	0.288	1.56	0.187	-1.96 (inactive)
COCCOC(=O)N1C(=O)[C@@]2(c3ccccc31)[C@H](C(=O)N1CCCCCCC1)[C@H]1C(=O)O[C@H](c3ccccc3)[C@H](c3ccccc3)N1[C@@H]2c1ccccc1OCCO	2.04	1.27	1.26	0.802	1.47	0.662	-0.647	1.47	1.53	0.131 (inactive)
C=CCC(OC(C)=O)[C@@H]1[C@@H](N(Cc2cc3ccccc3o2)C(=O)c2ccc(-c3ccccc3)cc2)c2cc(OCCCO)ccc2N1C(=O)Cc1ccc2ccccc2c1 (stereo not given in full)	0.708	-0.321	-0.0252	0.186	0.386	-0.0741	1.33	-0.0934	0.34	-0.729 (inactive)
COC(=O)[C@@]1(Cc2ccc(F)cc2)[C@H]2c3cc(C(=O)N(C)C)n(Cc4ccccn4)c3C[C@H]2CN1C(=O)c1ccccc1	1.12	1.26	1.08	0.685	0.251	-0.281	1.04	-0.12	0.647	3 (inactive)
CCOC(=O)C1=CC[C@@H](c2cccc(Cl)c2)N(S(=O)(=O)c2ccc(C)cc2)[C@H]1c1ccc(C#N)cc1	0.931	1.26	0.444	0.716	0.938	0.56	1.22	1.09	0.985	1.35 (inactive)
